The values that follow come from PubChem BioAssay (NCI).

This is part of a sample that, as a whole, favours compounds with a hit. Of some 83,000 tested, about 20% had one in any assay.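 Negative percent growth values reflect cell death: -40 means 40% of the cells present at the start died, and -100 means all died.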 The source made the active and inactive calls. Rule for the calls: active = growth percent below 10; inactive = the rest.

Assay in all cases: NCI-60 one-dose screen, 48 h (100 = growth as untreated, 0 = no growth, -100 = all killed)
Common to all, as to conditions: 10 µM unless noted

Assay [1] has as its system HCT-15 colon.
Assay [2] concerns HT29 colon.
The subject of assay [3] is SNB-75 CNS.
The subject of assay [4] is SNB-19 CNS.
Assay [5] relates to U251 CNS.
In assay [6] the test system is PC-3 prostate.
In assay [7] the test system is SK-MEL-5 melanoma.
Assay [8] relates to UACC-62 melanoma.
Assay [9] deals with LOX IMVI melanoma.
In assay [10] the test system is SK-MEL-28 melanoma.
For assay [11], the system named is SK-MEL-2 melanoma.
Assay [12] relates to EKVX NSCLC.
The subject of assay [13] is SN12C renal.
Assay [14] deals with UO-31 renal.
Assay [15] concerns TK-10 renal.
Assay [16] relates to ACHN renal.
Assay [17] has as its system CAKI-1 renal.
In assay [18] the test system is A498 renal.
Assay [19] concerns CCRF-CEM leukemia.
Assay [20] concerns MOLT-4 leukemia.

As to `COc1ccc(C2Nc3nc(SC)nc(N)c3N=C3c4ccccc4CCC32)cc1` (stereo not given), the growth in assay [1] is 75.9% (inactive); in assay [2], 69.9% (inactive); in [3], 92.5% (inactive); in [4] it was 104% (inactive); in assay [5], 95% (inactive); in assay [6], 54.7% (inactive). In addition, the growth in assay [7] is 80.2% (inactive); in assay [8], 85.3% (inactive); in assay [9] it was 89.9% (inactive); in [10] it was 103% (inactive); in assay [11], 107% (inactive); in assay [12], 58.5% (inactive). Further, the growth in assay [13] was 109% (inactive); in assay [14], 73.3% (inactive); in [15], 158% (inactive); in assay [16], 103% (inactive); in assay [17], 85.6% (inactive); in assay [18], 48.8% (inactive). Further, the results for the growth in assay [19] and in assay [20] were 47.8% (inactive) and 69.7% (inactive), respectively.

As to `CN1CCN(CCNC(=O)c2cccc(CN3c4cccc5c4C(=Cc4cccnc43)N(C)C5=O)c2)CC1`, the growth in assay [1] is 10.7% (inactive); in assay [2], 17.7% (inactive); in assay [3], -11.2% (active); in assay [4], 42.9% (inactive); in assay [5], 48.2% (inactive); in assay [6], 39.6% (inactive). Also, the growth in assay [7] was 12.9% (inactive); in assay [8] it was 17.3% (inactive); in assay [9] it was 8.25% (active); in assay [10] it was 67.8% (inactive); in assay [11], 62% (inactive); in assay [12] it was 40.8% (inactive). The growth in [13] is 42.8% (inactive); in [14], 14.3% (inactive); in assay [15] it was 25.4% (inactive); in [16] it was 23.5% (inactive); in assay [17] it was 8.78% (active); in assay [18], 30.9% (inactive). Further, the growth in assay [19] is 47% (inactive); in [20], 47.4% (inactive).

With `[2H]C([2H])([2H])Oc1cccc(/C=C/C(=O)/C=C(/C=C/c2cccc(OC([2H])([2H])[2H])c2OC([2H])([2H])[2H])OB(F)F)c1OC([2H])([2H])[2H]`, the growth in [1] is 58.3% (inactive); in [2], 86.3% (inactive); in [3], 55.2% (inactive); in [4], 89.1% (inactive); in [5] it was 58.8% (inactive); in [6], 74.3% (inactive). The growth is 98.6% (inactive) in assay [7]; 66.6% (inactive) in assay [8]; 54.6% (inactive) in assay [9]; 88.5% (inactive) in [10]; 116% (inactive) in [11]; 93.6% (inactive) in [12]. In addition, the growth in assay [13] is 74% (inactive); in assay [14], 51.5% (inactive); in assay [15], 99.9% (inactive); in assay [16], 51.5% (inactive); in assay [17], 58.1% (inactive); in [18], 117% (inactive). Further, the growth in [19] is 4.12% (active); in assay [20] it was 15.6% (inactive).

As to `COc1ccc(C/C(C)=C(/c2ccc(OCCN3CCCC3)cc2)c2ccc(OC(=O)NCc3ccccc3)cc2)cc1`, the growth is 61.4% (inactive) in [1]; 18.6% (inactive) in assay [2]; 71.1% (inactive) in [3]; 85.6% (inactive) in assay [4]; 67.1% (inactive) in assay [5]; 67.3% (inactive) in [6]. For the same compound, the growth was 77.8% (inactive) in assay [7]; 84.8% (inactive) in assay [8]; 84.4% (inactive) in assay [9]; 84.7% (inactive) in assay [10]; 104% (inactive) in assay [11]; 87.5% (inactive) in [12]. Further, the growth in assay [13] was 91.9% (inactive); in [14], 59.9% (inactive); in [15], 92.8% (inactive); in assay [16], 89.7% (inactive); in assay [17], 97.7% (inactive); in assay [18], 107% (inactive). The growth in assay [19] was 47.3% (inactive); in assay [20] it was 40% (inactive).

For `O=C(c1cccc(Br)c1)N1CCN(c2ccnc3cc(Cl)ccc23)CC1`, the growth in [1] was 90.3% (inactive); in assay [2] it was 81.7% (inactive); in assay [3], 117% (inactive); in [4] it was 85.1% (inactive); in assay [5], 78.2% (inactive); in [6], 79% (inactive). Further, the growth was 82.2% (inactive) in assay [7]; 70.1% (inactive) in assay [8]; 102% (inactive) in [9]; 95.7% (inactive) in assay [10]; 85.7% (inactive) in assay [11]; 87.5% (inactive) in assay [12]. The growth is 94% (inactive) in assay [13]; 63.6% (inactive) in assay [14]; 75.8% (inactive) in [15]; 90.6% (inactive) in [16]; 79% (inactive) in [17]; 34.1% (inactive) in assay [18]. For the same compound, the values for the growth in assay [19] and in assay [20] were 87.3% (inactive) and 87.8% (inactive), respectively.

Regarding `COC(=O)/C=C1/SC(=Nc2ccc([N+](=O)[O-])cc2)N(CCc2c[nH]c3ccccc23)C1=O`, the growth in assay [1] is 29.9% (inactive); in assay [2] it was 51.8% (inactive); in assay [3], 84.3% (inactive); in assay [4], 69.2% (inactive); in [5], 46.9% (inactive); in assay [6] it was 63.4% (inactive). Moreover, the growth in assay [7] is 84.9% (inactive); in [8], 51% (inactive); in assay [9], -9.3% (active); in assay [10], 76.8% (inactive); in [11] it was 68.1% (inactive); in assay [12] it was 87.2% (inactive). Further, the growth in assay [13] is 58.8% (inactive); in [14] it was 48.8% (inactive); in assay [15] it was 103% (inactive); in assay [16], 64.6% (inactive); in assay [17], 73.1% (inactive); in [18] it was 78.2% (inactive). Moreover, the growth in assay [19] is 8.51% (active); in assay [20], -2.1% (active).

On to `O=c1cc(N/N=C/c2ccc(F)cc2)c2cc(Cl)ccc2[nH]1`, for which the growth in assay [1] was 83.4% (inactive); in [2] it was 88.4% (inactive); in assay [3] it was 131% (inactive); in [4] it was 91.1% (inactive); in assay [5], 94.4% (inactive); in assay [6], -43% (active). Moreover, the growth is 11.6% (inactive) in assay [7]; 80.4% (inactive) in assay [8]; 95.6% (inactive) in assay [9]; 90% (inactive) in assay [10]; 77.2% (inactive) in [11]; 74.2% (inactive) in [12]. Also, the growth in [13] is 92.3% (inactive); in assay [14] it was 79% (inactive); in assay [15], 91.5% (inactive); in assay [16] it was 91.1% (inactive); in [17] it was 99% (inactive); in assay [18] it was 90.5% (inactive). Besides, the growth was -13.2% (active) in assay [19] and -15.8% (active) in assay [20].
